Most compounds without a hit are left out; they make up all but 9.4% or so of the library.
FLuc counter: counter-screen for miR-21 project: firefly luciferase inhibitors or activators | P08659 | purified FLuc, Km substrates, luminescence inhibition | Potency, µM (series often up to 57.5 µM), most hits filed as inhibitors | actives 6.9% (n = 360,000) | AID 588342; note: nearly all actives have a fitted effect of over 55% in size
Target sequence (P08659 whole entry, looked up): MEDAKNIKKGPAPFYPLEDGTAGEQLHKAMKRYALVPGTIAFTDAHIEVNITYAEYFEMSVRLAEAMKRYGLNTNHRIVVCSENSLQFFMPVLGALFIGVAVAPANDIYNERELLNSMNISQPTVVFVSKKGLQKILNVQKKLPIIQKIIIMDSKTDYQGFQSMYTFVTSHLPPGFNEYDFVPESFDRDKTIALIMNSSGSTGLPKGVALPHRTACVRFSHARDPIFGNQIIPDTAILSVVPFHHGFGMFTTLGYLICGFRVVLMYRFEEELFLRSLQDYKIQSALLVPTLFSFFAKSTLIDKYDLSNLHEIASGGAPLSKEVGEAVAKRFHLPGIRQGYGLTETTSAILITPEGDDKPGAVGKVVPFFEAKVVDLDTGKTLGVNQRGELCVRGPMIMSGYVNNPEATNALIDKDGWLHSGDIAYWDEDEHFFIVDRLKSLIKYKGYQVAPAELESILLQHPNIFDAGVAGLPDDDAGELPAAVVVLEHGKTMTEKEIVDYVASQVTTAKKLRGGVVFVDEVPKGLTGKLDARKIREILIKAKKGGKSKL
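Biochemical qHTS of compounds, final roughly 60 µM downward over six points, against 10 nM purified firefly luciferase using Km concentrations of substrates (10 uM D-luciferin, 10 uM ATP) in Tris acetate pH 7.5 buffer; luminescence output.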
ELG1 repair inh: blocks ELG1-dependent DNA repair in HEK293T cells | HEK293T ELG1-luciferase reporter, luminescence, 16 h; DNA damage induced by 5-fluorouridine | actives 2.3% (n = 330,000) | AID 504467 | Potency, µM (titrated, usually from 46.1 µM), most hits filed as inhibitors; note: nearly all actives have a fitted effect of over 55% in size
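Overnight (16 hr) co-exposure of 2,000 cells/well to 5-fluorouridine and compound at 37 °C preceded detection. Luciferase was quantified via ONE-Glo luminescence; loss of signal denotes inhibition.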
NPC1 promoter act: activates the NPC1 promoter. Huh7 NPC1 promoter luciferase reporter, 24 h. Potency, µM (series often up to 9.22 µM), usual class: activators. actives 2.4% (n = 320,000). AID 485313; note: nearly all actives have a fitted effect of over 60% in size
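Compounds in DMSO were transferred onto Huh7 NPC1-luciferase reporter cells pre-incubated 2 h; after 24 h at 37 °C, Amplite reagent was dispensed and luminescence recorded 10 min later.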
Rab9 prom act: activates the Rab9 promoter; Huh7 Rab9 promoter-luciferase reporter, luminescence, 24 h; AID 485297; Potency, µM (highest dose often 9.22 µM), usual class: activators; actives 2.8% (n = 320,000); note: nearly all actives have a fitted effect of over 60% in size
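Luminescence from Amplite-detected luciferase (10 minutes, ambient) reports Rab9 promoter activation. Before that, stable Rab9-luciferase Huh7 cells (1500/well, reduced-serum OP-MEM I plus 10% FBS) were exposed to compound for 24 hours at 37C.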
ELG1 genotox: inducers of genotoxicity in HEK293T ELG1-luciferase cells; HEK293T ELG1-luciferase reporter, luminescence, 16 h; Potency, µM (top dose mostly 46 µM), actives largely listed as activators; actives 1.3% (n = 330,000); AID 504466; note: nearly all actives have a fitted effect of over 60% in size
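Screening used a luciferase reporter fused to human ELG1 in HEK293T cells. Luminescence was read on a CCD plate imager after 16 hr exposure and 30 min ONE-Glo incubation.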
SMN2 splice enh: SMN2 splice variant enhancement; HEK293 SMN2-luciferase splicing reporter, luminescence, 30-36 h; Potency, µM (titrated, usually from 46.1 µM), hits mostly activators; actives 2.8% (n = 210,000); AID 1458; note: nearly all actives have a fitted effect of over 55% in size
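qHTS luciferase splicing reporter: luminescence rises when SMN2 exon 7 is included in transfected HEK293 cells. Compound exposure lasted 30-36 h at 37C, with 4.5 mM final sodium butyrate as control, followed by a ONE-Glo read.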
Numbers stand for hits; - = inactive; ? = inconclusive; . = not tested or not shown; [ ] = another dose, or the depositor's remark. Calls come from the whole dose curve; as a rule, active = well fitted curve in the direction sought with a large enough effect; inconclusive = small, poorly fitted or top-dose-only effect, or another doubt; inactive = no such curve, though single readings can be large; an effect the other way counts as inactive or inconclusive.

SMILES | FLuc counter | ELG1 repair inh | NPC1 promoter act | Rab9 prom act | ELG1 genotox | SMN2 splice enh
S=C(N/N=C/c1ccco1)NC1CC2CCC1C2 (stereo not drawn) | 19µM | ? | ? | ? | ? | .
Cc1ccc2nc(-c3ccc(NC(=O)COc4c(C)ccc(C)c4C)cc3)sc2c1 | 19µM | . | . | . | . | ?
O=C(NCCc1ccccn1)c1ccc(OC2CCN(CCc3ccccc3)CC2)cc1 | 19µM | ? | 3.2µM | 2.8µM | ? | .
Cc1c(OCc2ccc(C(=O)O)o2)ccc2c3c(c(=O)oc12)CCC3 | 19µM | ? | - | - | ? | -
COc1ccc(-c2cn3cccnc3n2)cc1Br | 19µM | ? | - | - | ? | ?
CC(=O)N1CCc2c(sc3c2c(=O)n(-c2ccccc2C)c(=O)n3CC(=O)Nc2ccccc2)C1 | - | . | . | . | . | -
CCOc1ccc(CCNC(=O)c2ccc(C)c(NC3=NC4CS(=O)(=O)CC4S3)c2)cc1 (stereo not drawn) | ? | - | - | - | - | .
Cc1nc2c(c(C)c1CCC(=O)Nc1cccc(C(F)(F)F)c1)c(=O)n(C)c(=O)n2C | - | . | . | . | . | -
O=C(Nc1ccccc1)N1CCCC2(CCN(C(=O)c3cccc(F)c3)CC2)C1 | . | . | . | . | . | -
COc1cc2cc3c(N)c(C(=O)NCc4ccco4)sc3nc2cc1OC | 10.7µM | ? | ? | ? | ? | .
COc1cccc(C(=O)Nc2nnc(S(=O)(=O)N3CCCc4ccccc43)s2)c1 | - | . | . | . | . | .
COc1ccc(-c2nnn(Cc3ccccc3F)n2)cc1 | 11µM | ? | 3.5µM | 3.2µM | ? | 16µM
CCn1nc(C)c(Br)c1-c1nc(CS(=O)(=O)c2ccc(F)cc2)no1 | - | - | - | - | - | .
CCC(=O)C1=C(c2cccc(OC)c2)N(C(=O)CC)n2c(nnc2C2CCCCC2)S1 | - | . | . | . | . | .
O=C(O)c1cc(N/N=C/c2c[nH]c3ccccc23)ccc1Cl | 6.7µM | ? | 2µM | 1.6µM | ? | .
O=C(NCCc1cccc(Cl)c1)c1cccs1 | 15.1µM | ? | 2.24µM | 1.78µM | ? | 15.8µM
CCN(c1ccccc1)S(=O)(=O)c1nnc(NC(=O)CC(C)C)s1 | - | - | - | - | - | .
O=C(NNC(=O)c1ccc(O)cc1O)c1ccc(Cl)cc1 | ? | ? | - | - | ? | -
CCc1ccc(-c2nc3cc(NC(=O)c4ccc(F)cc4)ccc3o2)cc1 | - | . | . | . | . | ?
COc1ccc(-c2csc(N3N=C(C)C(C)C3=O)n2)cc1 (stereo not drawn) | 8.5µM | ? | ? | 4.5µM | - | ?
COC(=O)C(C)Oc1ccc(-c2nccc(-c3ccc(F)cc3)n2)cc1 (stereo not drawn) | 15.1µM | - | - | - | - | .
Cc1ccc(C)c(NC(=O)COC(=O)c2cccc3c2C(=O)c2ccccc2C3=O)c1 | - | 23µM | - | - | - | -
COC(=O)c1ccc(NC(=O)c2cccc(OC)c2)cc1 | 19µM | ? | ? | ? | ? | ?
COc1ccc(-c2csc(NC(=O)c3ccccc3S(C)(=O)=O)n2)cc1 | ? | ? | - | - | - | -
NC(=O)N/N=C/c1c(Sc2nnnn2-c2ccccc2)nc2ccccn2c1=O | - | ? | - | - | - | .
SMILES | FLuc counter | ELG1 repair inh | NPC1 promoter act | Rab9 prom act | ELG1 genotox | SMN2 splice enh
Nc1nc(CSc2ccc(Cl)cc2)nc(N2CCCCC2)n1 | ? | - | - | - | - | -
CCCCC[C@]12Cc3ccccc3C(O1)C1=C(CC(C)(C)CC1=O)O2 | -[11.5 µM] | . | -[1.84 µM] | -[1.84 µM] | . | .
Cc1nc(C)c(-c2csc(NCc3ccco3)n2)s1 | 15.1µM | ? | - | ? | 12.6µM | ?
CC(=O)c1ccc(Nc2ccc(-c3ccccc3F)nn2)cc1 | 4.8µM | ? | 0.71µM | 0.5µM | ? | 7.1µM
CCOc1ccccc1NC(=O)C1CCN(S(=O)(=O)c2ccc3c(c2)CCCN3C(C)=O)CC1 | - | . | . | . | . | .
O=C(COC(=O)c1ccc(OC(F)F)cc1)NCc1cccs1 | . | - | . | . | - | .
Cc1cc(C)c(O)c(-c2cc(C(=O)Nc3ccc(S(=O)(=O)N4CCOCC4)cc3)[nH]n2)c1 | - | 21µM | - | - | - | -
COc1ccccc1NC(=O)COc1ccc(C(=O)NCc2ccccc2)cc1OC | - | 26µM | - | - | - | .
CCOc1ccc(NC(=O)CC2C(=O)N(c3ccccc3)C(=O)N2Cc2ccc3c(c2)OCO3)cc1 (stereo not drawn) | - | . | . | . | . | -
Cc1ccc(/C=C/C(=O)NN2CCN(C)CC2)cc1 | - | ? | - | - | - | .
OCCOCCNc1ncnc2c1cnn2-c1ccccc1 | ? | ? | 2.24µM | ? | - | -
CCc1ccccc1NC(=S)/N=C(\N)Nc1nc(C)c2cc(C)ccc2n1 | - | 21µM | - | - | - | -
COc1ccc(Cl)cc1C(=O)NCC(c1ccc(N(C)C)cc1)N1CCOCC1 (stereo not drawn) | - | . | . | . | . | .
CC1CCN(C(=O)c2cc3c(ccc4ccccc43)o2)CC1 | 0.757µM | ? | 0.447µM | 0.282µM | 1.03µM | .
CCCn1c(=O)c(C(=O)N/N=C/c2ccccc2F)c(O)c2ccccc21 | - | ? | ? | 2.24µM | ? | 12.6µM
CCOC(=O)CC(NC(=O)c1cc2cc(OC)ccc2oc1=O)c1ccc(OC)cc1 (stereo not drawn) | - | . | . | . | . | -
Cc1ccc(NC(=O)c2ccc(CSc3nnnn3C)cc2)cc1 | 4.8µM | ? | 2µM | 1.6µM | ? | 8.9µM
Cc1csc(NC(=O)c2cc(-c3ccco3)nc3ccccc23)n1 | ? | 20.6µM | - | - | - | -
CC(C)C(NC(=S)Nc1ccccc1)C(=O)O (stereo not drawn) | - | - | - | - | - | 3.2µM
COC(=O)c1ccccc1NC(=O)CSc1ccc(C)cc1 | - | - | - | - | - | -
CCOC(=O)c1cccc(Nc2ccc3cc(S(=O)(=O)N4CCCCC4)ccc3n2)c1 | - | . | . | . | . | .
CC(=O)c1ccc(NC(=O)/C=C/c2ccc(C)cc2)cc1 | ? | ? | - | - | - | -
O=C(Nc1cccc(Cl)c1)Nc1nccs1 | 19µM | ? | ? | ? | - | -
COc1ccc(NC(=O)NCc2ccccn2)c(OC)c1 | - | - | - | - | - | .
CCc1ccccc1-n1nnc(-c2nc(-c3ccccc3F)no2)c1C | 1.2µM | . | . | . | . | .
Cc1ccc(C)c(-n2cc(-c3ccccc3)nc2SCC(=O)Nc2ccccc2)c1 | - | . | . | . | . | .
Cc1nn2c3ccccc3nc2c2ccccc12 | ? | ? | - | - | - | -
CCc1ccc(/C(C)=N/Nc2cc(Cl)nc(C)n2)cc1 | ? | - | - | - | - | -
CC(Sc1nnc2ccc3ccccc3n12)C(=O)Nc1ccc(Cl)cc1 (stereo not drawn) | - | . | . | . | . | .
C[N+]1(CCC(=O)c2ccco2)CC2CCC(CC2)C1 (stereo not drawn) | . | . | . | . | . | -[9.22 µM]

High-throughput results as filed in PubChem.
